# This is a sample that favours compounds with a hit; in the whole collection about 19% have one here.
# IL-1B inflam inh – inflammasome signaling inhibition, IL-1 beta readout | actives 4.7% (n = 360,000) | THP-1 LPS/ATP IL-1B secretion, AlphaLISA, 16 h; stronger effect = lower value | activity change, % at 57.5 µM; in the data active means activity change below about -50%; inconclusive means mostly about -30% to -49%
#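 Secreted IL-1B measured by AlphaLISA bead assay after 16 h compound exposure of THP-1 cells; compounds (final up to 57.5 uM) added 1 h before LPS (250 ng/mL) and ATP (1.25 mM) stimulation; lower signal means less secretion.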
# HT1080 IDH1KD tx – kills HT-1080 cells with IDH1 knockdown; HT-1080 IDH1 knockdown viability, ATP luminescence, 48 h; Potency, µM (titrated, usually from 46.1 µM), inactives show top-dose activity, negative = toxicity, most hits filed as cytotoxic; actives 2% (n = 360,000);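 further: potency means the concentration at half of the fitted maximal effect; 0% = DMSO wells and -100% = cell-free medium wells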
#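 In this qHTS, HT-1080 cells depleted of IDH1 are exposed for 48 h at 37 °C to compound titrations. Toxicity is scored from CellTiter-Glo luminescence, with DMSO as full viability and medium alone as none.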
# uPA generation – cell surface uPA generation inhibition; actives 0.31% (n = 330,000); cell surface uPA generation assay, qHTS; Potency, µM (highest dose often 38.3 µM), inactives show at the top dose activity change, negative = inhibition, actives largely listed as inhibitors; active means well fitted inhibition curve with a large enough effect; inconclusive means small, poorly fitted or top-dose-only effect; inactive means no such curve, though single readings can be large or run the other way; tested in mouse RAW 264.7 cells; further: potency means the concentration at half of the fitted maximal effect; nearly all actives have a fitted effect of over 55% in size
# TDP1 cell noCPT – qHTS for Inhibitors of human tyrosyl-DNA phosphodiesterase 1 (TDP1): qHTS in cells in absence of CPT. DT40 Tdp1-/- hTDP1 cells, no CPT, ATP luminescence, 48 h. Potency, µM (top dose mostly 46.2 µM), for inactives: at the highest dose activity change, negative = growth inhibition, most hits filed as inhibitors. actives 15% (n = 420,000). AID 686978, 2013; further: potency means the concentration at half of the fitted maximal effect; nearly all actives have a fitted effect of over 55% in size
#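 Cells were dispensed at 400 per well, compounds added by pin tool, plates incubated ≥48 hr at 37 °C, then CellTiter-Glo added for 30 min at room temperature before luminescence reading. Line: DT40 Tdp1-/- complemented with hTDP1; camptothecin omitted.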
# HT1080NT lethal – kills 2HG-producing HT-1080-NT fibrosarcoma cells. HT-1080-NT fibrosarcoma viability, CellTiter-Glo ATP luminescence, 48 h. Potency, µM (highest dose often 46.1 µM), inactives show top-dose activity, negative = less viability, hits mostly cytotoxic. actives 1.6% (n = 360,000). AID 686970;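 further: NT is the 2HG producing partner of a matched IDH1 knockdown line; potency means the concentration at half of the fitted maximal effect; 0% = DMSO-treated cells and -100% = media-only wells without cells; nearly all actives have a fitted effect of over 55% in size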
#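 Luminescent CellTiter-Glo readout after 48 hours of compound exposure at 37 degrees C defined viability of HT-1080-NT cells. Activity was normalized to DMSO wells and cell-free media wells; concentration-response curves were fitted and assigned curve classes.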
# DT40 TDP1 CPT – DT40-hTDP1 cell growth loss with CPT | actives 12% (n = 420,000) | AID 686979 | chicken DT40 Tdp1-/-;hTDP1 cells + 20 nM CPT, ATP luminescence, 48 h | Potency, µM (series often up to 46.2 µM), for the others: top-dose activity change, negative = growth inhibition, usual class: inhibitors; further: potency means the concentration at half of the fitted maximal effect; nearly all actives have a fitted effect of over 55% in size
#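 Chicken DT40 Tdp1-/- cells complemented with human TDP1, 400 cells/well, exposed to compounds plus 20 nM camptothecin for at least 48 h at 37 C; viability read as ATP content by CellTiter-Glo luminescence.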
# * hit, by the source's call; ? = inconclusive; nt = no result shown. Unless noted, the call rests on the fitted dose curve; in most records, active means well fitted curve in the direction sought with a large enough effect; inconclusive means small, poorly fitted or top-dose-only effect, or another doubt; inactive means no such curve, though single readings can be large; an effect the other way counts as inactive or inconclusive. Unless noted, on the % scale 0 is the no-effect control and ±100 the full control effect.
SMILES,IL-1B inflam inh,HT1080 IDH1KD tx,uPA generation,TDP1 cell noCPT,HT1080NT lethal,DT40 TDP1 CPT
O=C(CCN1C(=O)c2ccccc2S1(=O)=O)N1CCN(c2cccc(Cl)c2)CC1,0.9,-5.6%,2.8%,16.4µM*,-17.2%,?
CC(C)C(=O)N1CCN(c2ccccc2NC(=O)c2ccc3c(c2)OCCO3)CC1,10.4,22.9%,-1.0%,-2.8%,21.2%,-7.7%
CC1CCN(c2c(NCC3CCC(C(=O)NCCC4=CCCCC4)CC3)c(=O)c2=O)CC1 (configuration not stated),-17.3,11.9%,-0.8%,?,17.4%,18.4µM*
CCN1CCN(CC(=O)Nc2ccc(C)cc2C)C(=O)C1=O,11.3,5.9%,2.8%,-13.1%,20.3%,13.3%
CC(C)NC(=O)N1CC(c2ccccc2)C(c2ccc(Cl)cc2)=N1 (configuration not stated),5.0,-2.2%,5.3%,18.4µM*,-4.6%,11.6µM*
O=C(Nc1nnc(S(=O)(=O)N2CCCc3ccccc32)s1)c1cccc(Cl)c1,nt,nt,nt,18.4µM*,nt,?
COc1cc(/C=N\NC(=O)c2ccccc2F)ccc1Oc1ccc([N+](=O)[O-])cn1,-11.8,7.31µM*,-14.3%,4.61µM*,20.6µM*,4.61µM*
COc1cc(C=C2C(=O)c3ccccc3C2=O)cc(OC)c1,-7.9,5.9%,9.7%,-29.8%,-0.7%,-6.7%
COc1cccc(N(C(=O)CS(=O)CC(=O)Nc2ccc(F)cc2)C(C(=O)NC2CCCCC2)c2cccs2)c1 (configuration not stated),-0.4,?,-4.1%,?,?,?
O=C(NCC1CCCO1)C(c1ccncc1)N(Cc1ccc(F)cc1)C(=O)CN1C(=O)c2ccccc2S1(=O)=O (configuration not stated),10.6,-3.2%,1.4%,?,-2.5%,3.4%
c1ccc(-c2nnc(N3CCN(c4ccccn4)CC3)c3ccccc23)cc1,-72.8*,-6.0%,-5.2%,?,5.8%,?
O=C(Nc1ccc(F)c(Cl)c1)N1CCCCCC1,-4.3,12.4%,-0.6%,0.5%,16.2%,-4.9%
CCN(CC)S(=O)(=O)c1ccc(N/N=C(\C)c2ccncc2)nc1,-5.3,-12.0%,3.1%,?,-13.1%,23.1µM*
Cc1ccc(NC(=O)CCC(=O)OCC(=O)c2ccc(Oc3ccc([N+](=O)[O-])cc3)cc2)cc1C,7.8,2.5%,0.9%,-13.4%,4.8%,-10.5%
O=C(NCc1ccc(F)cc1)c1cc2c(=O)n3ccccc3nc2s1,nt,nt,nt,-20.8%,nt,?
CC(=O)c1cccc(NC(=O)CSc2nnc(C(C)N(C)C)n2Cc2ccccc2)c1 (configuration not stated),8.0,3.5%,3.1%,23.1µM*,5.9%,?
COC(=O)c1ccc(-c2nc(-c3ccc(OC)c(OC)c3)no2)cc1,nt,nt,nt,?,nt,1.3%
CC1=N/C(=C\c2ccc([N+](=O)[O-])cc2)C(=O)N1c1ccc(Cl)cc1,-7.2,0.0%,4.6%,?,-20.5%,?
Cc1ccc(-c2nnc(N3CCCCC3)c3ccccc23)cc1,-55.7*,-8.6%,-11.0%,23.1µM*,-1.1%,?
COc1ccc(/C=C/C(=O)NCCCN2CCCCCC2)cc1,-26.6,29.5%,8.4%,22.2%,17.3%,1.2%
Cc1cc(C(=O)OCC(=O)NC2CCCC2)c2ccccc2n1,3.8,-4.7%,-2.9%,9.6%,-10.3%,2.4%
CCOC(=O)N/N=C\c1ccc([N+](=O)[O-])o1,36.8,?,-26.2%,22.4µM*,-10.1%,?
CN(C)/C=N/C(=S)Nc1cc(Cl)cc(Cl)c1,-2.2,-4.6%,-7.3%,-19.2%,-13.4%,7.7%
Cc1ccc(CN2CCN(C3CCN(C(=O)c4ccc(C)cc4)CC3)C(=O)C2=O)cc1,nt,nt,nt,2.9%,nt,11.2%
CN1CCN(c2ncnc3c2ncn3[C@H]2CN(Cc3ccc(F)cc3)C[C@@H](CO)O2)CC1,21.2,0.0%,nt,-19.8%,5.2%,?
SMILES,IL-1B inflam inh,HT1080 IDH1KD tx,uPA generation,TDP1 cell noCPT,HT1080NT lethal,DT40 TDP1 CPT
Cc1cc2ncn(/N=C/c3ccc([N+](=O)[O-])o3)c2cc1C,?,7.94µM*,?,12.6µM*,-6.4%,13µM*
O=C(NCc1ccco1)C1CC(c2c(Cl)cccc2Cl)=NO1 (configuration not stated),9.6,-16.7%,?,16.4µM*,2.5%,?
CC1(C(=O)Nc2cccc3ccccc23)CCN1C(=O)Cc1ccc(Cl)cc1Cl (configuration not stated),-22.2,?,nt,?,?,-105.3%
COc1ccc(N2CCN(c3oc(/C=C/c4ccc(F)cc4)nc3C#N)CC2)cc1,nt,nt,nt,7.7%,nt,-2.3%
CC1CN(C(=O)CSc2nc(N)c(NC(=O)c3ccc(C(F)(F)F)cc3)c(=O)[nH]2)CC(C)O1 (configuration not stated),-20.3,12.2%,nt,0.4%,8.9%,-6.7%
CC(C)c1ccc(C(=O)NC(=S)NCc2cccnc2)cc1,-15.4,-9.3%,-1.4%,16.4µM*,-14.0%,?
Cc1cc(C)n(-c2nc(NCc3cccnc3)c3c4c(sc3n2)COC(C)(C)C4)n1,?,23.1µM*,-4.9%,?,?,?
COC(=O)c1ccc2c(c1)C(NC(C)=O)CCc1cc(OC)c(OC)c(OC)c1-2 (configuration not stated),-72.6*,?,-16.2%,0.0206µM*,0.0065µM*,0.0184µM*
Cc1ccc(S(=O)(=O)n2nc(OC(=O)c3c(-c4ccccc4Cl)noc3C)cc2N)cc1,42.8,?,-7.7%,14.6µM*,-7.1%,18.4µM*
Cc1ccc(C(=O)NC(C)c2ccc3c(c2)OCO3)s1 (configuration not stated),-0.7,-1.3%,-9.0%,16.4µM*,6.2%,13µM*
COc1cc(NC(=O)c2ccc(-c3cn[nH]c3)c3ccoc23)cc(OC)c1OC,-74.2*,2.8%,nt,13µM*,-1.3%,11.6µM*
